Screening data from PubChem BioAssay.
Lamin A splicing: LMNA splicing modulation; 200,000 tested, 0.01% active; Potency, µM (series often up to 46.1 µM), without a hit: at the highest dose ratio change, negative = inhibition, actives largely listed as inhibitors; HeLa LMNA splicing GFP/RFP minigene ratio, 48 h; active = well fitted inhibition curve with a large enough effect in the signal ratio, with a control signal flat, not every such curve was filed as active; inconclusive = small, poorly fitted or top-dose-only effect, or effect the other way, or a change in a side signal; the % refers to the signal ratio; note: potency is the fitted concentration of half-maximal effect
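S3 HeLa cells stably expressing lamin A-EGFP splicing minigene plus DsRed2, 600 cells/well, 48 h compound exposure at 37C. Laser-scanning cytometry; analysed as GFP (500-530 nm)/RFP (575-640 nm) total intensity ratio; 0.5% DMSO vehicle.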
PNC inhibitor: blocks assembly of the perinucleolar compartment; 140,000 tested, 3.1% active; activity change (PNC), negative = inhibition, % at 10 µM; AID 2417; PC3M PTB-GFP, PNC prevalence imaging, 16 h; stronger effect = lower value;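 active = readout at or below -70, meaning at least 70% loss of cells showing the perinucleolar compartment, a nuclear body marking cancer cells; inconclusive = readout between -30 and a set limit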;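 note: plate controls were DMSO wells for no effect and camptothecin positive control wells for full effect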
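PC3M cells stably expressing PTB-GFP, 750–1000 cells/well, treated 16 h at 37 °C with compound (23 nl of library stock), in duplicate. After paraformaldehyde fixation and Hoechst stain, imaged at 20x; PNC prevalence scored by image analysis.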
HPGD block: inhibitors of human 15-hydroxyprostaglandin dehydrogenase (HPGD) | AID 894 | Potency, µM, for inactives: at the highest dose activity change, negative = inhibition, hits mostly inhibitors | 150,000 tested, 4.3% active | P15428 | purified HPGD, NADH fluorescence kinetic, PGE2 substrate; note: potency is the fitted concentration of half-maximal effect
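NADH formation kinetics: reaction with 30 uM PGE2 and 1 mM NAD+ (final), 20 nM enzyme, Tris-HCl pH 8 with Tween 20, after 15 min compound preincubation at room temperature. Fluorescence change, last versus first of five reads.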
ALDH1A1 block: ALDH1A1 (human) enzyme inhibition; P00352; Potency, µM (highest dose often 75.3 µM), for inactives: at the top dose activity, negative = inhibition, hits mostly inhibitors; 220,000 tested, 7.3% active; AID 1030; Purified ALDH1A1, NADH fluorescence, propionaldehyde substrate;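 note: potency is the fitted concentration of half-maximal effect; plate controls were no enzyme wells and a reference inhibitor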
ALOX12 inhib: inhibitors of human 12-lipoxygenase (ALOX12); 150,000 tested, 0.12% active; purified 12-hLO, xylenol orange hydroperoxide absorbance; Potency, µM (titrated, usually from 57.1 µM), for the others: at the top dose activity change, negative = inhibition, hits mostly inhibitors; P18054; active = well fitted inhibition curve with a large enough effect; inconclusive = small, poorly fitted or top-dose-only effect; note: potency is the fitted concentration of half-maximal effect; nearly all actives have a fitted effect of over 55% in size
Target sequence (P18054 whole entry, looked up): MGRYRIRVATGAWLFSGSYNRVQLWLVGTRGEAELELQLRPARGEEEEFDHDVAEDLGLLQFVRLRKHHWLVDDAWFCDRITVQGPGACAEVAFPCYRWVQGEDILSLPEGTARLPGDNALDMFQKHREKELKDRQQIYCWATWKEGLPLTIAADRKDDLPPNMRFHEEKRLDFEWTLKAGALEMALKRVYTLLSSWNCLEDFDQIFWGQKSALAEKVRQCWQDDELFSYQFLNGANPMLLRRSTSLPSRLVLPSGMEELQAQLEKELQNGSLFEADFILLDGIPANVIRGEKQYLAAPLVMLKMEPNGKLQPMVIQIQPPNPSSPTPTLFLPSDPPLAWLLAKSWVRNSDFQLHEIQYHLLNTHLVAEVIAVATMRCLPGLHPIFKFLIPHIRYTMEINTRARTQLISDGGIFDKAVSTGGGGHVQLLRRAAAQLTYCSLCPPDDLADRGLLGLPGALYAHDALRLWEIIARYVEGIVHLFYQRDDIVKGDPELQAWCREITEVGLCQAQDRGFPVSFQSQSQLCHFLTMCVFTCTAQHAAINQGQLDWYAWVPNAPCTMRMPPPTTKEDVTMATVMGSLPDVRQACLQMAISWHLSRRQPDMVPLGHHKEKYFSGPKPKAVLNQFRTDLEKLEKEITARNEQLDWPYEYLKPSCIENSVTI
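Purified human 12hLO (150 nM final) was preincubated with compounds for 15 min at room temperature in 25 mM Hepes pH 7.0, 0.01% Triton X-100, then reacted with 40 uM arachidonic acid for 30 min. Hydroperoxide was detected with ferrous iron/xylenol orange.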
* marks the source's active call; other numbers are inactive results; ? = inconclusive; . = no result shown; [ ] = remark or other dose. Shown are actives, neighbours in structure and some others; about 10% of the full set was active somewhere. Unless noted, calls come from the whole dose curve; as a rule, active = well fitted inhibition curve with a large enough effect (not every such curve was filed as active); inconclusive = small, poorly fitted or top-dose-only effect, or another doubt; inactive = no such curve, though single readings can be large or run the other way. Unless noted, % is set by controls: 0 for no effect and ±100 for the full control effect.

SMILES	Lamin A splicing	PNC inhibitor	HPGD block	ALDH1A1 block	ALOX12 inhib
N#Cc1c(SCC(=O)N2CCOCC2)nsc1SCC(=O)N1CCOCC1	6.3%	45.7	-3.5%	4.8%	-4.3%
O=C(CN1CCN(CC(=O)c2ccc(F)cc2)CC1)Nc1ccccc1Cl	-0.8%	-7.1	?	2.24µM*	3.9%
COc1ccc(C(=O)N2CCN(c3nc4c(OC)cccc4s3)CC2)cc1OC	-1.2%[46 µM]	.	.	.	.
CCCCS(=O)(=O)N1CCc2nc(-c3ccc(OC)cc3C)c3c(c2C1)CO[C@@H](c1ccccc1)C3	?	.	-5.2%	0.447µM*	2.8%[11.4 µM]
C/C=C/C(=O)C[C@H]1CC[C@@H](C)[C@@H](CCO)O1	.	.	-2.2%	?	.
COc1ccc2cc(-c3nnc(Nc4ccccc4)s3)c(=O)oc2c1	-15.5%[46 µM]	.	.	.	.
CCC(C)Nc1ccc(NC(C)CC)cc1 (stereo unspecified)	.	.	-12.8%	8.91µM*	-3.7%
Cc1scc(C(=O)Nc2ccon2)c1-c1ccccc1	3.4%	?	-4.2%	28.2µM*	-1.2%
O=C1CCCCCN1Cc1ccccc1	0.8%	-13.5	-15.3%	4.8%	-3.7%
COc1ccc(Oc2ncc3ncc(=O)n(Cc4ccc(F)cc4)c3n2)cc1	.	.	31.6µM*	?	-12.1%
CCn1c(SCC(=O)c2ccc(C)cc2)nnc1-c1ccncc1	?	-2.2	31.6µM*	?	3.2%
CSc1ccccc1C(=O)NCCSC(C)(C)C	-3.5%	51.5	25.1µM*	0.6%	-2.4%
Cc1cccc(C)c1OCc1nc2ccccc2c(=O)n1/N=C/c1c[nH]c2ccccc12	?	?	.	-7.6%	-5.7%
COc1ccc(C(=O)Nc2cc(-c3cccc(C)c3)nn2-c2ccccc2)cc1	-5.6%[46 µM]	.	.	.	.
COc1ccc(OC)c(NC(=O)CSC2=Nc3ccccc3C3=NC(CCC(=O)NCCc4ccccc4)C(=O)N23)c1 (stereo unspecified)	-2.9%[46 µM]	.	.	.	.
COC(=O)CSCc1nc(-c2ccc(C(=O)OC)cc2)oc1C	17.9%[46 µM]	.	.	.	.
CCOC(=O)c1[nH]c(C)c(C(=O)C(C)C)c1C	?	?	-16.5%	3.4%	-1.0%
Nc1nonc1C(=O)N/N=C/c1ccc(Br)o1	.	.	.	-0.2%	.
COc1ccc2cc(C(=O)Nc3ccc(Cl)cc3)sc(=O)c2c1OC	-1.2%	-22.6	-9.7%	13.9%	-1.9%
CCN(CC)C(=O)c1sc(N)c(C#N)c1C	1.5%	-94.9*	-13.4%	?	-2.9%
O=C(COc1ccccc1Cl)NC(=S)N1CCc2ccccc21	6.1%	?	20µM*	-5.6%	-9.7%
Cc1ccc(S(=O)(=O)/N=C2/NC(=O)/C(=C/c3ccccn3)S2)cc1	2.0%[46 µM]	.	.	-0.8%	.
O=S(=O)(c1ccc(Cl)s1)N1CCc2ccccc2C1	10.8%	16.1	-13.7%	-7.2%	-4.8%
COc1ccc(OCCC(=O)OCC(=O)NC2CCCCCCC2)cc1	0.0%[9.22 µM]	.	.	15.8µM*	.
CCN(CC)S(=O)(=O)c1ccc(O)c(NC(=O)c2ccc(N3CCOCC3)c([N+](=O)[O-])c2)c1	?	28.4	31.6µM*	0.708µM*	0.0%
Cc1ccccc1C(=O)NC1(C(F)(F)F)C(=O)Nc2c1c(=O)[nH]c(=O)n2CCc1ccccc1 (stereo unspecified)	3.8%[46 µM]	.	.	.	.
O=C(Sc1nnc(-c2ccccc2)o1)N1c2ccccc2Sc2ccccc21	-0.7%	-22.0	14.1µM*	22.4µM*	-16.4%
CCOP(=O)(OCC)C(C#N)=C1SCN(c2ccc(Cl)cc2)CS1	5.7%	-19.7	20µM*	-9.7%	-1.1%
COc1ccc(-n2ccn(CC(=O)Nc3ccc(C)cc3C)c(=O)c2=O)cc1	-5.4%[46 µM]	.	.	.	.
COCCn1c(=O)cnc2cnc(N3CCN(C)CC3)nc21	3.0%	.	.	?	.
